Reference: the supplement of paper PMC12645437, “Orthogonal IMiD-Degron Pairs Induce Selective Protein Degradation in Cells” (ACS Chemical Biology, 2025)
The full ranking holds about 8,300 sequences; the median of “log2 fold change of degron read counts, EGFP-low vs EGFP+ sorted cells (limma voom), compound-induced degradation” is about -1.1, and the highest 2% start at about 3.2. This is one part of a sample in which the highest values are shown more often than they occur.

Molecular target: T1, CRBN, Q96SW2
T1 chain: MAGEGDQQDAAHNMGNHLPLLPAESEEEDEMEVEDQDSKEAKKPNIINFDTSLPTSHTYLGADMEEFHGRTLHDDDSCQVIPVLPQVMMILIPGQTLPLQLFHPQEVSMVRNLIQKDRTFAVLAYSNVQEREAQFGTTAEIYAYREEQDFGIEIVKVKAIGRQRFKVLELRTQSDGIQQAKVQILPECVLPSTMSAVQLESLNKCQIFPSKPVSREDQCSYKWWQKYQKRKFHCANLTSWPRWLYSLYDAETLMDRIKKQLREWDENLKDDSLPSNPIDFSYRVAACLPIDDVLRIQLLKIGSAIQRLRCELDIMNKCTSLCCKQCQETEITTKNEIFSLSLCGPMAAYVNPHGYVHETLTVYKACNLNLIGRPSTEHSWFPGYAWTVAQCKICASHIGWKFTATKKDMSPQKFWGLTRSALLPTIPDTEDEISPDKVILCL
Assay: log2 fold change of degron read counts, EGFP-low vs EGFP+ sorted cells (limma voom), compound-induced degradation; higher = more compound-induced degradation of the degron-EGFP fusion; degrons are variants of IKZF1/3 zinc finger 2; compound dose not given here
Details: Jurkat, 18 h

[1] = compound: compound 19 (5-tert-butyl-thalidomide)
[2] = compound: compound 22 (5-morpholino-thalidomide)
[3] = compound: compound 33 (diphenyl IMiD analogue)
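Also: pooled lentiviral library of zinc finger degron-EGFP fusions in mCherry-positive Jurkat cells, FACS-sorted after compound exposure, with degron abundance counted by next-generation sequencing.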

| Sequence | log2 fold change of degron read counts [1] | log2 fold change of degron read counts [2] | log2 fold change of degron read counts [3] | log2 fold change of degron read counts (compound: thalidomide) |
| --- | --- | --- | --- | --- |
| FECPICGRRFTQKGNLLRHIKL [46F_47E_49P_50I_52G_53R_54R_55F_67L_, Q9UKT9] | -0.662 | -1.27 | 0.491 | 2.58 |
| FRCPQCGADFTQKGNLLRHIKL [46F_47R_49P_50Q_52G_53A_54D_55F_67L_, Q9UKT9] | -3.08 | -3.48 | -0.625 | -1.35 |
| LCCNQCGFCCTQKGNLLRHIKL [46L_47C_49N_50Q_52G_53F_54C_55C_67L_, Q9UKT9] | -1.92 | -2.67 | -1.9 | -2 |
| FDCDICGAFFTQKGNLLRHIKL [46F_47D_49D_50I_52G_53A_54F_55F_67L_, Q9UKT9] | -1.35 | -2.45 | -1.91 | -1.7 |
| LMCEICGFKCTQKGNLLRHIKL [46L_47M_49E_50I_52G_53F_54K_55C_67L_, Q9UKT9] | 0.00993 | -0.209 | 0.918 | 1.45 |
| FHCNQCGHMFTQKGNLLRHIKL [46F_47H_49N_50Q_52G_53H_54M_55F_67L_, Q9UKT9] | -2.28 | -2.39 | -2.58 | -2.2 |
| FLCDICGATFTQKGNLLRHIKL [46F_47L_49D_50I_52G_53A_54T_55F_67L_, Q9UKT9] | -1.67 | -1.74 | -0.434 | -0.565 |
| FECPICGATFTQKGNLLRHIKL [46F_47E_49P_50I_52G_53A_54T_55F_67L_, Q9UKT9] | 0.0819 | -0.536 | 1.91 | 2.9 |
| FYCNICGATFTQKGNLLRHIKL [46F_47Y_49N_50I_52G_53A_54T_55F_67L_, Q9UKT9] | 0.426 | 2.67 | 0.933 | -0.961 |
| FTCPICGATFTQKGNLLRHIKL [46F_47T_49P_50I_52G_53A_54T_55F_67L_, Q9UKT9] | 0.225 | 2.5 | 2.28 | 2.88 |
| FGCNICGATFTQKGNLLRHIKL [46F_47G_49N_50I_52G_53A_54T_55F_67L_, Q9UKT9] | 0.0778 | 1.89 | 1.52 | 0.109 |
| FDCPICGATFTQKGNLLRHIKL [46F_47D_49P_50I_52G_53A_54T_55F_67L_, Q9UKT9] | 1.59 | 0.119 | 1.11 | 1.68 |
| FQCDICGATFTQKGNLLRHIKL [46F_47Q_49D_50I_52G_53A_54T_55F_67L_, Q9UKT9] | -0.685 | 1.86 | 0.81 | 3.25 |
| FLCPICGATFTQKGNLLRHIKL [46F_47L_49P_50I_52G_53A_54T_55F_67L_, Q9UKT9] | -1.02 | -0.515 | 1.48 | 1.68 |
| FYCPICGATFTQKGNLLRHIKL [46F_47Y_49P_50I_52G_53A_54T_55F_67L_, Q9UKT9] | 3.2 | 3.57 | 2.42 | 1.16 |
| FQCNICGATFTQKGNLLRHIKL [46F_47Q_49N_50I_52G_53A_54T_55F_67L_, Q9UKT9] | -0.501 | 1.47 | 1.42 | 3.87 |
| FWCPICGATFTQKGNLLRHIKL [46F_47W_49P_50I_52G_53A_54T_55F_67L_, Q9UKT9] | 2.22 | 3.57 | 1.64 | 0.523 |
| FCCDICGATFTQKGNLLRHIKL [46F_47C_49D_50I_52G_53A_54T_55F_67L_, Q9UKT9] | 0.685 | 1.05 | 1.24 | 0.177 |
| FICPQCGADFTQKGNLLRHIKL [46F_47I_49P_50Q_52G_53A_54D_55F_67L_, Q9UKT9] | -3.68 | -2.36 | -1.84 | -2.04 |
| FFCPICGHLFTQKGNLLRHIKL [46F_47F_49P_50I_52G_53H_54L_55F_67L_, Q9UKT9] | -0.994 | -0.746 | -0.828 | -1.02 |
| LLCEICGFFCTQKGNLLRHIKL [46L_47L_49E_50I_52G_53F_54F_55C_67L_, Q9UKT9] | -0.357 | -0.957 | -0.00991 | 0.351 |
| FMCDICGAMFTQKGNLLRHIKL [46F_47M_49D_50I_52G_53A_54M_55F_67L_, Q9UKT9] | -1.51 | -1.89 | 0.647 | -1.45 |
| FGCPICGRQFTQKGNLLRHIKL [46F_47G_49P_50I_52G_53R_54Q_55F_67L_, Q9UKT9] | 2.87 | 0.813 | 0.341 | -0.4 |
| LECPICGFVCTQKGNLLRHIKL [46L_47E_49P_50I_52G_53F_54V_55C_67L_, Q9UKT9] | -0.508 | -0.452 | 1.81 | 2.84 |
| FRCPVCGAYFTQKGNLLRHIKL [46F_47R_49P_50V_52G_53A_54Y_55F_67L_, Q9UKT9] | -0.775 | 0.429 | 1.02 | 1.64 |
| LHCEICGFQCTQKGNLLRHIKL [46L_47H_49E_50I_52G_53F_54Q_55C_67L_, Q9UKT9] | 2.39 | 2.27 | 1.7 | 1.64 |
| LCCNQCGFNCTQKGNLLRHIKL [46L_47C_49N_50Q_52G_53F_54N_55C_67L_, Q9UKT9] | -2 | -2.61 | -2.13 | -1.77 |
| FTCDVCGARFTQKGNLLRHIKL [46F_47T_49D_50V_52G_53A_54R_55F_67L_, Q9UKT9] | 0.31 | 1.8 | 0.304 | 1.36 |
